Screening results deposited in PubChem BioAssay by National Center for Advancing Translational Sciences (NCATS).
An excerpt weighted towards active compounds, which were near 0.52% of everything screened.
Chronic BCR inh = qHTS Assay to Find Inhibitors of Chronic Active B-Cell Receptor Signaling | ABC-DLBCL IkBa-CBG/CBR reporter, luminescence ratio, 4 h | Potency, µM (titrated, usually from 46.1 µM), for the others: at the top dose activity change, negative = inhibition, actives largely listed as inhibitors | hit rate 0.05% among 340,000; active = well fitted inhibition curve with a large enough effect in the signal ratio, with a control signal flat, not every such curve was filed as active; inconclusive = small, poorly fitted or top-dose-only effect, or effect the other way, or a change in a side signal; the % refers to the signal ratio;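 note: plate controls were basal doxycycline-induced cells for no effect and cells given 10 µM MG132 for full effect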
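TMD8 human ABC-DLBCL cells with doxycycline-inducible IκBα–green luciferase fusion and unfused red luciferase, in 0.5% FBS medium; compounds up to 46 uM, 4 h at 37C. Green/red luminescence ratio, filter-overlap corrected, fitted to concentration-response curves.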
RGS4 inhibitor = Inhibitors of Regulator of G Protein Signaling (RGS) 4: qHTS | Regulator of G-protein signaling 4 (Homo sapiens), P49798 | Transcreener GDP fluorescence polarization, RGS4-accelerated GTP hydrolysis | Potency, µM (series often up to 114 µM), for the others: top-dose activity change, negative = inhibition, usual class: inhibitors | hit rate 0.039% among 390,000; note: nearly all actives have a fitted effect of over 75% in size
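MLSMR compounds (23 nl, pin-transferred) preincubated 10 min at room temperature with a 500nM (2x) first reagent, then RGS4 at 900nM (2x) plus Transcreener GDP mix added; fluorescence polarization (620/688 nm) read before and after 90 min at 30 °C.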
KAT2A inh = qHTS Assay for Inhibitors of GCN5L2; Histone acetyltransferase KAT2A (Homo sapiens), Q92830; GCN5L2 HAT assay, ThioGlo1 CoA-SH fluorescence; Potency, µM (titrated, usually from 58.9 µM), without a hit: at the top dose activity change, negative = inhibition, usual class: inhibitors; hit rate 0.21% among 390,000; AID 504327, 2011
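Fluorescence readout, Ex340nm/Em540nm: ThioGlo1 (50uM final) reacts with free CoA thiol released as 20nM GCN5L2 acetylates H3(1-25) peptide (75uM) using acetyl-CoA (70uM). Compound and enzyme sat 15 min beforehand; 20 min room-temperature reaction.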
uPA surface inh = qHTS for Inhibitors of Cell Surface uPA Generation; cell surface uPA generation assay, qHTS; Potency, µM (series often up to 38.3 µM), for inactives: top-dose activity change, negative = inhibition, usual class: inhibitors; AID 540303, 2011; hit rate 0.31% among 330,000; active = well fitted inhibition curve with a large enough effect; inconclusive = small, poorly fitted or top-dose-only effect; inactive = no such curve, though single readings can be large or run the other way; tested in mouse RAW 264.7 cells; note: nearly all actives have a fitted effect of over 55% in size
USP2a block = qHTS Assay for Inhibitors of Ubiquitin-specific Protease USP2a Using CHOP2 as the Reporter | AID 463254, 2010 | Ubiquitin carboxyl-terminal hydrolase 2 (Homo sapiens), O75604 | hit rate 0.01% among 330,000 | USP2 core, Ub-CHOP2 coupled fluorogenic reporter, 485/531 | Potency, µM (series often up to 38.3 µM), for inactives: top-dose activity change, negative = inhibition, most hits filed as inhibitors;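 note: plate controls were DMSO wells for no effect and full inhibition by NEM control for full effect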
Target sequence (O75604 whole entry, looked up): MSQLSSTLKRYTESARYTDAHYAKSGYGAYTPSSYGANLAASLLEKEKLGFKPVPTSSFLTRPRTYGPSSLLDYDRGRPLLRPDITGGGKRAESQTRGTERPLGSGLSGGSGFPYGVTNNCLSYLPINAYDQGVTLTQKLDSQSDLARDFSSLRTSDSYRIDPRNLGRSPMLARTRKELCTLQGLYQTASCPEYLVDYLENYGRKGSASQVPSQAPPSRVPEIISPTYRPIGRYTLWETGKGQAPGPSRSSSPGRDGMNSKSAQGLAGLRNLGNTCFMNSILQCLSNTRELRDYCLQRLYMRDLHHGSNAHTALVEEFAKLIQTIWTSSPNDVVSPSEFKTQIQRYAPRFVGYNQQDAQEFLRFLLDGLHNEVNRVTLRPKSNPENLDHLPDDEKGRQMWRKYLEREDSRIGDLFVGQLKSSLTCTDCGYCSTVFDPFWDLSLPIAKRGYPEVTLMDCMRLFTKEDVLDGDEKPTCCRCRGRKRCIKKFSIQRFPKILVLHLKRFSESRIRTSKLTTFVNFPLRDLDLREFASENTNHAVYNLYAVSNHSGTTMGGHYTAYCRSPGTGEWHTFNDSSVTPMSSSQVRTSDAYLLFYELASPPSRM
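USP2 core (10nM final) preincubated 30min RT with compound in 20mM Tris-HCl pH 8.0, 2mM CaCl2, 2mM beta-mercaptoethanol, 0.05% CHAPS; 25nM Ub-CHOP2 plus 25nM reporter substrate added, fluorescence (Ex485/Em531) read after 60min.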
Eya2 phos inh = qHTS Assay for Inhibitors of the Phosphatase Activity of Eya2; Protein phosphatase EYA2 (Homo sapiens), O00167; recombinant Eya2, OMFP fluorescence dephosphorylation (OMFP is methylfluorescein phosphate); Potency, µM (doses to about 76.9 µM), for the others: at the highest dose activity, negative = inhibition, hits mostly inhibitors; hit rate 0.006% among 330,000; AID 488837, 2010
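Eya2 (0.2 uM) preincubated 10 min at ambient with compound, then OMFP substrate added at 50 uM; 10 min reaction in 50 mM HEPES pH 7.5, 50 mM NaCl, 5 uM MgCl2, 0.05% BSA, 1 mM DTT. Fluorescence read at Ex 485/Em 525 nm.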
* marks the source's active call; other numbers are inactive results; [ ] = dose if it differs, or a comment. Unless noted, calls come from the whole dose curve; as a rule, active = well fitted curve in the direction sought with a large enough effect; inconclusive = small, poorly fitted or top-dose-only effect, or another doubt; inactive = no such curve, though single readings can be large; an effect the other way counts as inactive or inconclusive. Unless noted, % is set by controls: 0 for no effect and ±100 for the full control effect; potency is the fitted concentration of half-maximal effect.

CN(C)c1ccc(-c2c(-c3ccc4c(c3)OCO4)noc2-c2ccsc2)cn1 was read as Chronic BCR inh 24%, RGS4 inhibitor 6%, KAT2A inh -10%, uPA surface inh -24%, USP2a block 0% and Eya2 phos inh 3%.
`COc1ccc(C2=NC(C)(C)Cc3cc(OC)c(OC)cc32)cc1` gave Chronic BCR inh -14%, RGS4 inhibitor 4%, KAT2A inh 24%, uPA surface inh 0%, USP2a block 7% and Eya2 phos inh 5%.
`CC(=O)NC(c1cccs1)c1cc(F)c2cccnc2c1O` (centres undefined) gave Chronic BCR inh inconclusive, RGS4 inhibitor -19%, KAT2A inh inconclusive, uPA surface inh 5µM*, USP2a block -2% and Eya2 phos inh 6%.
`COc1ccc(Cl)cc1NC(=O)CN(C)C(=O)c1cn2ccccc2n1` gave Chronic BCR inh 1%, RGS4 inhibitor -2%, KAT2A inh 1%, uPA surface inh 11µM*, USP2a block 2% and Eya2 phos inh -13%.
`O=C(CSc1nc(-c2ccc(F)cc2)nc2c1Cc1ccccc1O2)Nc1cccc(C(=O)O)c1` gave Chronic BCR inh -9%, RGS4 inhibitor inconclusive, KAT2A inh 13µM*, uPA surface inh 0%, USP2a block 3% and Eya2 phos inh 0%.
NCc1c(O)ccc2ccccc12 was read as Chronic BCR inh inconclusive, KAT2A inh 0%, USP2a block 2% and Eya2 phos inh -3%.
`CN(C)CCC(C(=O)c1ccccc1)c1ccccn1` (centres undefined) gave RGS4 inhibitor 18% and uPA surface inh 3%.
`COc1ccc(Cl)cc1C(=O)NCCS(=O)(=O)N1CCN(c2ccccc2OC)CC1` gave RGS4 inhibitor 2% and KAT2A inh -3%.
For Cc1ccc(C)c(N2CCN(C(=O)c3cc4c(=O)n(Cc5cccnc5)ccc4nc3C)CC2)c1 the results were RGS4 inhibitor -18% and KAT2A inh -2%.
Screening Nc1nc(Cl)nc2c1ncn2[C@H]1C[C@H](O)[C@@H](CO)O1 returned Chronic BCR inh inconclusive, RGS4 inhibitor 10%, KAT2A inh -2%, uPA surface inh 0.32µM*, USP2a block 1% and Eya2 phos inh 6%.
For CC1CCCC(C)N1CCCNC(=O)c1ccc2nc(N3CCCCC3)sc2c1 (centres undefined) the results were Chronic BCR inh 12%, RGS4 inhibitor 6%, KAT2A inh -13%, uPA surface inh inconclusive, USP2a block -3% and Eya2 phos inh -8%.
`COc1ccc(-c2cc(C(=O)O)[nH]n2)cc1OC` gave Chronic BCR inh -2%, RGS4 inhibitor 3%, KAT2A inh 1%, uPA surface inh -5%, USP2a block 3% and Eya2 phos inh 5%.
Screening O=C(N/N=C/c1ccc([N+](=O)[O-])s1)C(O)c1ccccc1 (centres undefined) returned Chronic BCR inh inconclusive, RGS4 inhibitor -4%, KAT2A inh -11%, uPA surface inh 10µM*, USP2a block 0% and Eya2 phos inh -1%.
Screening Nc1ncnc2c1ncn2[C@H]1C[C@H](O)[C@@H](CO)O1 returned Chronic BCR inh inconclusive, RGS4 inhibitor 8%, KAT2A inh -1%, uPA surface inh 5%, USP2a block -1% and Eya2 phos inh 4%.
`O=C(NCc1ccco1)c1ccc(Cn2c(SCc3ccc(F)cc3)nc3cccnc32)cc1` gave RGS4 inhibitor -19% and KAT2A inh -12%.
For CCCCC(NC(=O)COc1cc2c(c3oc(=O)cc(C)c13)CCC(C)(C)O2)C(=O)O (centres undefined) the results were Chronic BCR inh -1%, RGS4 inhibitor 5%, KAT2A inh 35µM*, uPA surface inh 3%, USP2a block -1% and Eya2 phos inh 0%.
Screening C=C1CC2COC(=O)C2(Cc2ccc3ccccc3c2)C1 (centres undefined) returned KAT2A inh 15%.
